The structures appear in SMILES notation. Hit rate of the full screen: of about 220,000 compounds, about 2,600 (1.2%) were called active. The entries come from a sample that favours actives as a whole. Unmarked numbers belong to inactive results.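 Rule for the calls: active = activation above the mean of all tested compounds plus 3 SD, set per screening run (cut at about 8.8% in these data); inactive = the rest.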

The experiment addresses Wee1-like protein kinase (Homo sapiens) (UniProt P30291). Description: compounds stabilizing Wee1-luciferase fusion – cell-based, HeLa, Wee1K328M-luciferase, luminescence, primary screen (AID 1321).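 Note: cells exposed to compound for 20 h before luminescence read; 0% = DMSO alone and 100% = MG132 at 30 µM.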 The following applies: HeLa Luc-Wee1K328M stability, at 5 µM, active compounds read high, 100% = proteasome inhibitor MG132 effect.
Take `Cc1ccc2nc(C)c3c(c2c1)N(c1ccccc1)CC3`: the reporter increase is 2.22%.

For the molecule `COc1ccc(-c2noc(CSc3ccc(C)cc3)n2)cc1`, the reporter increase was 13.7% (active). For the molecule `CN(CC(=O)Nc1cccc(F)c1)CC(=O)Nc1cccc([N+](=O)[O-])c1`, the reporter increase is 3.36%. Next, `Nc1[nH][nH]c(=O)c1N=Nc1ccc2c(c1)OCO2`: 9.03% (active); `COC(=O)/C=C(\Oc1ccccc1)C1(O)CCCCC1`: -1.22%. Next, `COc1cccc(OCC(=O)Nc2ccccc2C(N)=O)c1`: 0.36%. Next, `Cc1cc(NC(=O)OC(C)C)ccc1-c1ccc(NC(=O)OC(C)C)cc1C`: 0.84%. For the molecule `O=C(COC(=O)c1ccc[nH]c1=O)Nc1ccc2c(c1)OC(F)(F)O2`, the reporter increase was 7.03%. For the molecule `C/C=C/c1ccc(OCCOc2ccc(C=O)cc2OC)c(OC)c1`, the reporter increase was 0.41%. Consider `Cc1cc(C)nc(S/C=C/C(=O)c2ccccc2)n1`, for which the reporter increase is 1.73%. With `CC(=O)Nc1nc(C)c(-c2csc(Nc3ccc(S(N)(=O)=O)cc3)n2)s1`, the reporter increase was -1.97%. `COC(=O)CN(C(=S)Nc1ccc(Cl)cc1)C1CC(=O)N(c2ccc(OC)cc2)C1=O` (stereo not drawn): the reporter increase is 0.7%. Next, `Nc1ccc(C(=O)NCc2ccccc2)cc1`: 2.22%; `CCN(CC(=O)Nc1ccc(Cl)c(S(=O)(=O)N(C)C)c1)Cc1nc2ccccc2c(=O)[nH]1`: 9.09% (active). For `CCOC(=O)c1ccc(NC(=O)C2CC(=O)Nc3nc4ccccc4n32)cc1` (stereo not drawn), the reporter increase was -0.26%. For `O=C(COC(=O)c1ccc(F)cc1F)Nc1ncccn1`, the reporter increase is 0.53%. On to `Cc1ccc(S(=O)(=O)NC(=O)Nc2nc(-c3ccc(F)c(F)c3)cs2)cc1`, for which the reporter increase is 7.86%. For `OC(c1ccccc1)C(CN1CCOCC1)c1ccccc1` (stereo not drawn) the value was 0.23%; for `Cc1ccc(NNC(=O)c2c(F)cccc2Cl)cc1Cl`, 0.76%. Take `COc1ccc(NC(=S)Nc2ccccc2Cl)cn1`: the reporter increase is 4.13%.

Turning to `COC(=O)CC1=NN(c2ccccc2)C(=O)C1`, the reporter increase is -1.29%. Take `CCC(C(=O)OCC(=O)Nc1ccccc1-c1ccccc1)c1ccccc1` (stereo not drawn): the reporter increase is 3.65%. With `NS(=O)(=O)c1ccc(NC(=O)COC(=O)c2ccc(Cl)nc2)cc1`, the reporter increase is -1.21%. As for `O=C(/C=C/c1ccccc1Cl)Nc1ccc(S(=O)(=O)Nc2ncccn2)cc1`, the reporter increase was -1.98%. For `Cc1c(Br)c([N+](=O)[O-])nn1CC(=O)N1CCN(Cc2ccccc2)CC1`, the reporter increase is 9.26% (active). As to `O=C(Cc1ccccc1)Nc1cccc(C(=O)N/N=C/c2ccco2)c1`, the reporter increase was -1.22%. Consider `O=C(CSc1ccc(/C=N/NC(=O)c2cccc(F)c2)o1)Nc1ccccc1`, for which the reporter increase was 9.46% (active). As for `CC(OC(=O)c1ccc(NS(=O)(=O)c2ccc3[nH]c(=O)[nH]c3c2)cc1)C(=O)Nc1cccc(Cl)c1Cl` (stereo not drawn), the reporter increase was 24.1% (active).

For the origin of these results see PubChem BioAssay AID1321 (The Scripps Research Institute Molecular Screening Center, 2008).
